Data reported in PubChem BioAssay (NCI).
Compounds without any hit were thinned out: in the full panel of roughly 83,000, 20% have a hit.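 How to read the values: 0–100, growth inhibition (40 = 60% inhibited); 0, no net growth; -100 to 0, cell death (-40 = 40% of starting cells died; -100 = all dead).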 Values without a mark were called inactive. The source made the active and inactive calls. The calls were made as follows: active = growth percent below 10; inactive = the rest.

Tests used:
Assay in all cases: NCI-60 one-dose screen, 48 h (100 = growth as untreated, 0 = no growth, -100 = all killed)
Conditions in all cases: 10 µM unless noted
[1] = test system: DU-145 prostate
[2] = test system: K-562 leukemia
[3] = test system: MALME-3M melanoma
[4] = test system: MDA-MB-231 breast
[5] = test system: RXF 393 renal
[6] = test system: SF-268 CNS
[7] = test system: SF-295 CNS
[8] = test system: UACC-257 melanoma
[9] = test system: M14 melanoma
[10] = test system: HCT-15 colon
[11] = test system: SNB-75 CNS
[12] = test system: SNB-19 CNS
[13] = test system: U251 CNS
[14] = test system: PC-3 prostate
[15] = test system: SK-MEL-5 melanoma
[16] = test system: UACC-62 melanoma
[17] = test system: LOX IMVI melanoma
[18] = test system: SK-MEL-28 melanoma
[19] = test system: SF-539 CNS
[20] = test system: HT29 colon

| SMILES | growth [1] | growth [2] | growth [3] | growth [4] | growth [5] | growth [6] | growth [7] | growth [8] | growth [9] | growth [10] | growth [11] | growth [12] | growth [13] | growth [14] | growth [15] | growth [16] | growth [17] | growth [18] | growth [19] | growth [20] |
| --- | --- | --- | --- | --- | --- | --- | --- | --- | --- | --- | --- | --- | --- | --- | --- | --- | --- | --- | --- | --- |
| CCN(C(=O)CN1CCN(c2cc3c(cc2F)c(=O)c(C(=O)O)cn3C2CC2)CC1)c1nc(-c2ccc(OC)cc2)cs1 | 35.7% | 32.5% | 66.1% | 68.5% | 74.9% | 59.8% | 94.6% | 43.1% | 48.7% | 51.5% | 81.8% | 78.2% | 14.1% | 20.9% | 28.9% | 17.1% | -57.9% (active) | 45.1% |  |  |
| O=C1/C(=C/c2ccc(Cl)cc2Cl)CN(S(=O)(=O)c2ccccc2)C/C1=C\c1ccc(Cl)cc1Cl | 9.52% (active) | 0.787% (active) | 36.8% | -23.2% (active) | -87% (active) | 4.96% (active) |  |  | 20.5% | -14.7% (active) | 27.8% | 39.1% |  | 6.14% (active) | 47.5% | 2.57% (active) | -58.7% (active) | 34.4% | -54.1% (active) | -27.5% (active) |
| Cc1sc2nc3[nH]/c(=C\c4ccc(Cl)cc4)c(=O)n3c(=O)c2c1C | 109% | 101% | 102% | 111% | 99.5% | 102% |  |  | 103% | 96.5% | 89.6% | 101% |  | 97.3% | 99.4% | 99.2% | 103% | 99.8% | 103% | 96.1% |
| COc1ccc(/C=C2\N=C3Sc4cc(Cl)ccc4C(=O)N3C2=O)cc1 | 110% | 94.1% | 101% | 100% | 106% | 106% |  |  | 99.6% | 102% | 76.8% | 101% |  | 85.5% | 99.8% | 98% | 98.8% | 103% | 98.7% | 104% |
| NC1=CSC2=N/C(=C\c3ccc(Cl)cc3)C(=O)N12 | 77.9% | 40.1% | 64.9% | 83.2% | 65.7% | 90.4% |  |  | 76.8% | 66.7% | 87.4% | 87% |  | 80.6% | 72.6% | 90.3% | 50.6% | 96.3% | 90.4% | 62.6% |
| O=c1c2cccc3c(Nc4ccccn4)ccc(c32)c2nc3ccccc3n12 | 91.8% | 46.5% | 86.3% | 70.6% | 108% | 87.2% |  |  | 91% | 59.2% | 78.6% | 89.9% |  | 64% | 51.8% | 64.3% | 69.6% | 101% | 85.7% | 64.6% |
| CCCCCCCCCCCCCCCCNCCC[C@@H](C)[C@H]1CC[C@H]2[C@@H]3[C@H](OCCCN)C[C@@H]4C[C@H](OCCCN)CC[C@]4(C)[C@H]3C[C@H](OCCCN)[C@]12C | -82.2% (active) | -34.7% (active) | -60.7% (active) | -98.2% (active) | -41.2% (active) | -38.2% (active) |  |  | -28.7% (active) | 7.08% (active) | -64.8% (active) | -66.6% (active) |  | -14.4% (active) | 3.14% (active) | -64.2% (active) | -60.4% (active) | -64.7% (active) | -68% (active) | -41% (active) |
| Cc1ccccc1CCO | 111% | 114% | 92.5% | 110% | 104% | 101% | 99.6% | 89.4% | 98.3% | 99.8% | 102% | 108% | 98.6% | 97.6% | 102% | 108% | 103% | 99.9% |  |  |
| O=c1c2cccc3c(NC4CCCCC4)ccc(c32)c2nc3ccccc3n12 | 98.7% | 66.9% | 96.1% | 82.3% | 112% | 99.5% |  |  | 86.7% | 74.8% | 83% | 89.4% |  | 80% | 66.1% | 82.8% | 73.4% | 92.1% | 96.2% | 76.8% |
